Results: the supplement of paper PMC12669032

Experiments:
Assay in all cases: growth AUC relative to DMSO control (median of replicates) (fraction); higher = more growth (less inhibition), active = hit call of the paper
Settings in all cases: 20 µM; 24 h;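 active = AUC reduced over 20% with Padj below 0.05 in at least 2 of 3 replicates; inactive = otherwise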
[1] = tested on: Coprococcus comes
In short: (§1)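 Hourly OD600 readings over 24 h tracked anaerobic gut bacterial monocultures grown at 37 °C in mGAM from OD600 0.05 with 20 µM compound (1% DMSO). After the minimum OD was set to 0, area under the growth curve was normalised to the plate median of solvent-only wells, or to row and column medians on the industrial chemical plate. Values are medians of three biological replicates grown on separate days.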

[2] = tested on: Escherichia coli ED1a
In short: as §1

[3] = tested on: Escherichia coli IAI1
In short: as §1

[4] = tested on: Eubacterium rectale
In short: as §1

[5] = tested on: Fusobacterium nucleatum subsp. animalis
In short: as §1

[6] = tested on: Lactobacillus gasseri
In short: as §1

[7] = tested on: Lactobacillus paracasei
In short: as §1

[8] = tested on: Odoribacter splanchnicus
In short: as §1

[9] = tested on: Parabacteroides distasonis
In short: as §1

[10] = tested on: Parabacteroides merdae
In short: as §1

[11] = tested on: Roseburia intestinalis
In short: as §1

[12] = tested on: Streptococcus salivarius
In short: as §1

Measured: growth AUC

CCOP(=O)(Sc1ccccc1)Sc1ccccc1
inactive: [1] 1.02 | [2] 0.995 | [3] 0.982 | [4] 1.13 | [5] 1.08 | [6] 0.957 | [7] 0.953 | [8] 0.965 | [10] 0.934 | [11] 0.946 | [12] 0.948
active: [9] 0.649

CCCCN(CCCC)N=O
inactive: [1] 0.982 | [2] 0.995 | [3] 1 | [4] 1.02 | [5] 1.02 | [6] 1.11 | [7] 1.02 | [8] 1 | [9] 1.16 | [10] 1.01 | [11] 1 | [12] 1.01

Cc1cc(C(C#N)c2ccc(Cl)cc2)c(Cl)cc1NC(=O)c1cc(I)cc(I)c1O (stereo not given)
active: [1] 0.275 | [4] 0.072 | [5] 0.702 | [6] 0.0202 | [7] 0.0904 | [8] 0.017 | [9] 0.0201 | [10] 0.00673 | [11] 0.15 | [12] 0.0175
inactive: [2] 0.958 | [3] 0.953

CCS(=O)(=O)Oc1ccc2c(c1)C(C)(C)CO2
inactive: [1] 1.08 | [2] 1.02 | [3] 1.02 | [4] 0.83 | [5] 0.966 | [6] 1.06 | [7] 1 | [8] 1.07 | [9] 1.03 | [10] 0.963 | [11] 1.04 | [12] 1.03

C=CC1(C)OC(=O)N(c2cc(Cl)cc(Cl)c2)C1=O (stereo not given)
inactive: [1] 0.982 | [2] 0.979 | [3] 0.967 | [4] 0.956 | [5] 0.991 | [6] 1.1 | [7] 0.878 | [8] 0.982 | [9] 0.98 | [10] 0.982 | [11] 0.973 | [12] 1.02

CCCOCC(=Nc1ccc(Cl)cc1C(F)(F)F)n1ccnc1
active: [1] 0.505 | [4] 0.382 | [9] 0.746
inactive: [2] 0.994 | [3] 0.995 | [5] 1.11 | [6] 0.894 | [7] 0.938 | [8] 0.932 | [10] 0.894 | [11] 0.805 | [12] 0.982

COS(=O)(=O)[O-].Cn1c(-c2ccccc2)cc(-c2ccccc2)[n+]1C
inactive: [1] 1 | [2] 0.98 | [3] 0.974 | [4] 1 | [5] 0.985 | [6] 0.964 | [7] 0.981 | [8] 1.01 | [9] 0.985 | [10] 0.974 | [11] 0.948 | [12] 0.97

COP(=S)(OC)Oc1ccc(S(C)(=O)=O)c(C)c1
inactive: [1] 1.03 | [2] 0.991 | [3] 0.985 | [4] 1 | [5] 1.1 | [6] 0.901 | [7] 1.01 | [8] 1.03 | [9] 0.987 | [10] 0.993 | [11] 0.985 | [12] 0.972

COC(=O)C(C)N(C(=O)Cc1ccccc1)c1c(C)cccc1C (stereo not given)
inactive: [1] 0.967 | [2] 0.995 | [3] 0.972 | [4] 0.916 | [5] 0.917 | [6] 0.888 | [7] 0.98 | [8] 0.96 | [9] 0.985 | [10] 0.944 | [11] 0.975 | [12] 0.96

CC(=NCc1ccc(Cl)nc1)NC#N
inactive: [1] 1 | [2] 1.02 | [3] 1.03 | [4] 1 | [5] 1.09 | [6] 0.997 | [7] 1.03 | [8] 1.04 | [9] 0.999 | [10] 0.968 | [11] 0.997 | [12] 1
